Bioassay records as filed in PubChem.
Myeloid diff 2: compounds promoting myeloid differentiation; actives 1% (n = 360,000); AID 624256; ER-HoxA9 myeloid progenitors, lysozyme-GFP differentiation, flow cytometry; calls only at 10 µM;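 active = normalized GFP-positive differentiation at or above the plate's own cutoff, the solvent-only control mean plus 3 SD; inconclusive = no clear call, values can overlap the other calls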;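 note: cells exposed to compound for four days before flow analysis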
SKN-1 block: blocks SKN-1 activity in C. elegans; AID 624304; inhibition, % at 21.8 µM; C. elegans VP596 Pgst-4::GFP/RFP ratio, acrylamide-induced, 24 h; actives 0.49% (n = 360,000);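 active = interference check ratio from 0.5 to 1.5 plus GFP to RFP signal ratio inhibition reaching or exceeding a fixed threshold, cut at about 30% in these data, passing the limit was not always enough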
M1 antag: antagonists of human M1 muscarinic receptor; P11229; CHO-K1 hM1, Fluo-8 calcium fluorescence, ACh EC80 antagonist; inhibition, % at 3 µM; actives 1.3% (n = 360,000);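 active = percent inhibition above its own plate's cutoff, namely the mean of that plate's compound wells plus 3 SD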;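 note: peak over basal fluorescence ratio during 140 s after agonist addition; 0% = ACh EC80 plus DMSO and 100% = DMSO alone without agonist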
Target sequence (P11229 whole entry, looked up): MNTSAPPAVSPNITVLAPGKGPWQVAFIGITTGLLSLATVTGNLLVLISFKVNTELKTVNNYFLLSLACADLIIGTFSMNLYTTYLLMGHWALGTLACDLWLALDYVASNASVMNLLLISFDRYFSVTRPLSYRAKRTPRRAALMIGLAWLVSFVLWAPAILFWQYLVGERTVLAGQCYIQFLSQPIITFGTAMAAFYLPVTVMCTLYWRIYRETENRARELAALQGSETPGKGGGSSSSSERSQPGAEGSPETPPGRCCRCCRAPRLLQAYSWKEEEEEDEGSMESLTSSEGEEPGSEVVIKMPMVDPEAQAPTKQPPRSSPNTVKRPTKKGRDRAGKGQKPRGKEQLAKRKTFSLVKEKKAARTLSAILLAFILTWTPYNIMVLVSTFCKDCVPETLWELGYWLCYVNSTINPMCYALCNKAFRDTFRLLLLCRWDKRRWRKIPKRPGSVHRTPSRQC
CHRM1 PAM: positive allosteric modulators of human M1 muscarinic receptor | CHO-K1 hM1, Fluo-8 calcium fluorescence, ACh EC20; 0% = ACh EC20, 100% = maximal ACh | actives 0.088% (n = 360,000) | activation, % at 3 µM | P11229 | AID 588819; in the data active = activation above about 19%, passing the limit was not always enough
ATG4B inh: inhibitors of human ATG4B cysteine protease; ATG4B cleavage of LC3-PLA2, NBD-HPC fluorescence, 1 h; inhibition, % at 8.33 µM; actives 0.51% (n = 340,000); AID 504462; in the data active = inhibition above about 40%
M1 ag: human M1 muscarinic receptor agonism; actives 0.33% (n = 360,000); CHO-K1 hM1, Fluo-8 calcium fluorescence, agonist mode; 0% DMSO, 100% acetylcholine EC100; P11229; AID 588814; activation, % at 3 µM;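 active = activation above the run's mean compound activation plus 3 SD, cut at about 16% in these data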;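 note: peak over basal fluorescence ratio within a 140 s kinetic read after compound addition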
Starred values were filed as active, the others as inactive; i = inactive; ? = inconclusive; / = no result shown; + = active, no number. A selection: hits, their analogues and other compounds. The true share with any hit is near 3.5%.

SMILES	Myeloid diff 2	SKN-1 block	M1 antag	CHRM1 PAM	ATG4B inh	M1 ag
CCCCN(C)C(=O)c1nc2ccccn2c1CN1CCN(C(=O)c2cccs2)CC1	i	-1	-9	10	-2	-6
CC(=O)C1=C(C)OC(N)=C(C#N)C1c1ccco1 (stereo not drawn)	i	37*	-28	6	-9	-1
Oc1ccc(C[C@@H]2CNCCN2CCc2cccc3ccccc23)cc1	+	-17	8	11	3	0
CCCS(=O)(=O)NC(=O)C1(C)CCN(C(=O)Cc2ccc(OC)c(OC)c2)C1 (stereo not drawn)	i	24	-8	1	/	-1
CCC1CCCCN1CCNC(=O)C1CCN(S(=O)(=O)c2cccc3nsnc23)CC1 (stereo not drawn)	i	-4	52*	-21	-4	-6
Cc1cc2c(cc1C)NC(CC(=O)NCc1ccccc1)C(=O)N2 (stereo not drawn)	+	9	-5	-1	-6	0
COc1cc(C)c(S(=O)(=O)n2nnc3ccccc32)cc1C	i	9	-8	2	-1	-2
COCC(C)NC(=O)CSc1nc2ccccc2c(=O)n1CCc1ccc(S(N)(=O)=O)cc1 (stereo not drawn)	i	-1	30*	-11	-1	-1
COc1ccc2nc(C)cc(NCc3ccc(F)cc3)c2c1	+	6	29*	-10	12	2
Cc1ccc(-c2c(C(=O)N/N=C/c3ccsc3)nnn2-c2nonc2N)cc1	i	6	-1	1	-9	41*
COc1cccc(Cn2c3ccc(NC(=O)Cc4ccccc4C)cc3c(=O)n2C)c1	i	2	-6	-1	/	-7
COc1cc(-c2nc3c[n+](CC(=O)c4ccccc4)ccc3n2C)cc(OC)c1OC	i	11	9	-6	7	-14
COc1ncnc2c1ncn2CCCN1CCN(Cc2ccc(C)cc2)CC1	i	-9	28*	-16	/	-11
COc1ccc(C2=NN(C(=O)c3ccccc3)C(c3ccc(OC)c(OC)c3)C2)c(OC(C)=O)c1 (stereo not drawn)	i	16	-13	5	/	-3
O=C(c1ccc(CSc2nc3ccncc3[nH]2)cc1)N1CCCCCC1	i	-1	-1	1	-3	-5
COc1ccc(N2CC(C(=O)Nc3nnc(SCC(=O)NCc4ccco4)s3)CC2=O)cc1 (stereo not drawn)	+	2	18	-4	-8	-1
Cc1ccc(NC(=O)/C(=C\c2cccc(Br)c2)NC(=O)c2ccco2)cc1	i	-2	-25	21	1	0
CC(C)OCCCn1c(=S)[nH]c2cc3c(cc2c1=O)OCO3	i	39*	2	4	25	-5
CNC(=S)N(Cc1ccc(OC)cc1)C1CC(=O)N(c2ccc(Cl)cc2)C1=O (stereo not drawn)	i	3	-25	-2	28	2
C[C@H]1CN([C@@H](C)CO)C(=O)c2cccc(NC(=O)C3CC3)c2O[C@H]1CN(C)S(=O)(=O)c1cccs1	i	-19	-22	10	1	-3
Nc1c(C(=O)Nc2ccc3c(c2)OCCO3)nnn1Cc1ccc(Br)cc1	i	29	-5	12	-7	15
O=C(COc1ccc2ccccc2c1Br)Nc1ccncc1	i	7	30*	-6	-27	5
CCOc1cc(CNc2ccc(O)cc2)ccc1OCc1ccc(Cl)cc1Cl	i	41*	-12	8	-1	-4
COc1ccc([C@@H]2[C@@H]3C(=O)N(C(C)(C)C)C(=O)[C@@H]3[C@]3(C)C(=O)N(c4ccccc4)C(=O)N23)cc1	+	-10	-16	23	-4	0
CC(C)C[C@H]1CNC(=S)N1CC1CCN(CC2CCC(C(C)(C)C)CC2)CC1 (stereo partly drawn)	i	24	76*	-31	1	-10
SMILES	Myeloid diff 2	SKN-1 block	M1 antag	CHRM1 PAM	ATG4B inh	M1 ag
CCOc1ccc(NS(=O)(=O)c2ccc(NC(=S)NC(C)=O)cc2)cc1	i	-6	7	1	-10	34*
CSCCC(NC(=O)c1ccco1)C(=O)NCC(c1ccccc1)N(C)C (stereo not drawn)	i	4	-3	2	3	-8
COc1ccc2oc(-c3ccc(C)c(NC(=O)CSc4ccc(Cl)cc4)c3)nc2c1	+	11	10	-4	-10	-4
CC(C)(C)OC(=O)CNC(=O)c1[nH]cnc1C(=O)Nc1ccc(CNC(=O)OC(C)(C)C)cc1	?	0	52*	-28	-16	0
CC1CCCCN1CC(=O)Nc1ccc(N2CCCCCC2)cc1 (stereo not drawn)	i	-4	7	-27	-3	-15
O=S(=O)(c1ccc(Cl)cc1)N1CCN(C2CCN(Cc3ccccc3)CC2)CC1	i	7	37*	-18	-16	-4
CN(Cc1ccccc1)C(=O)c1cccc(NC(=O)Cc2ccc([N+](=O)[O-])cc2)c1	i	6	16	-23	-8	-8
CCN(CC)CCOC(=O)CCc1cccc2ccccc12	i	-11	11	-13	-4	-3
Cc1c(NC(=O)CSc2ccc3c(c2)OCCO3)c(=O)n(-c2ccccc2)n1C	i	44*	-5	11	-12	-2
CCn1nc(C)c(CN2CCCC(C(=O)c3cccc(OC(C)C)c3)C2)c1C (stereo not drawn)	i	5	95*	-31	-16	-11
Cc1ccc(CC(=O)O/N=C(\N)c2ccncc2)cc1	+	-7	-3	11	-7	5
COC(=O)c1ccc(CN2CCN(Cc3ccccc3)C(CCO)C2)cc1 (stereo not drawn)	i	-2	-9	-1	2	-10
OCC(O)C1OC(Nc2ccc(Cl)cc2)C(O)C1O (stereo not drawn)	+	4	-5	8	-4	-3
CCOC(=O)C1CCCN(C(=O)/C(=C/c2ccco2)NC(=O)c2ccccc2)C1 (stereo not drawn)	i	7	11	-12	5	48*
Cc1ccc2c(c1)C(c1ccncc1)=NNC(c1ccccc1)=N2	i	2	-3	7	3	-9
O=C(NCC(=O)N1CCOCC1)c1ccccc1	i	-7	0	8	1	-3
CSC[C@H](NC(=O)COc1cc2c(c3oc(=O)c(C)c(C)c13)CCC(C)(C)O2)C(=O)O	i	3	-18	23	8	2
OCCNc1c2ccccc2nc2c(F)c(F)c(F)c(F)c12	/	2	0	2	3	-5
